A selection: hits, their analogues and other compounds. The true share with any hit is near 1%.
TSHR antag = antagonists of human thyroid stimulating hormone receptor. P16473. activity change, negative = inhibition, % at 11.5 µM. actives 0.2% (n = 330,000). TSHR-expressing cells, TSH-stimulated cAMP HTRF, 2 h; active compounds read low;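 active = activity change below a set negative limit, meaning inhibition stronger than a set level, cut at about -70% in these data; inconclusive = activity change between two set negative limits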; also: % is scaled to controls: 0 for no effect and ±100 for the full control effect
Target sequence (P16473 whole entry, looked up): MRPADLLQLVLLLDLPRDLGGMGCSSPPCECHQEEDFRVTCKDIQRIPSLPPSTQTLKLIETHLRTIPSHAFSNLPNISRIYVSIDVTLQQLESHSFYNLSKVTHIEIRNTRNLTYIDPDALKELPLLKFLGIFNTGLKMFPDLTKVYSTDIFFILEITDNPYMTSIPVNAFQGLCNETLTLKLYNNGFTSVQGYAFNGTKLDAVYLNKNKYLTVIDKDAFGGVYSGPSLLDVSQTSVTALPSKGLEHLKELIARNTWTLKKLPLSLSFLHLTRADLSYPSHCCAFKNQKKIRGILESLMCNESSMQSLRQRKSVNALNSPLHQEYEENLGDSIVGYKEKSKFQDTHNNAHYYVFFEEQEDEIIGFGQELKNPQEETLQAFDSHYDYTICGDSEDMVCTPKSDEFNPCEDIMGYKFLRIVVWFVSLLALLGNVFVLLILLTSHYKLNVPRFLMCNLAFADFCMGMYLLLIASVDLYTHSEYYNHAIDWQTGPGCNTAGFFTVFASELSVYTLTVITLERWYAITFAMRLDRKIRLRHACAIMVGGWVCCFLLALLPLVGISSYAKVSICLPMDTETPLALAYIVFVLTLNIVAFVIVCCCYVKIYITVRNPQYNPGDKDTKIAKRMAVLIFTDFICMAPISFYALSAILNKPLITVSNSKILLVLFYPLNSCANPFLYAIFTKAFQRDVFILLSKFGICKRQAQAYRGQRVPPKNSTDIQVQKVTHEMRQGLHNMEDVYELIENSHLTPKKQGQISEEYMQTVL
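Antagonism was scored as loss of TSH-driven cAMP in TSHR cells, stimulated with 4nM TSH (EC80) for 2 hours at 37 deg C and detected by homogeneous HTRF competition immunoassay.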
gsp agonist = activates gsp, the McCune-Albright syndrome mutation; gsp mutant cells, cAMP HTRF, 30 min; Potency, µM (titrated, usually from 76.9 µM), without a hit: top-dose activation (cAMP increase), actives largely listed as activators; actives 0.13% (n = 340,000); AID 624287; active = well fitted activation curve with a large enough effect; inconclusive = small, poorly fitted or top-dose-only effect, or another doubt; inactive = no such curve, though single readings can be large or run the other way; cell line not stated here;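 also: phosphodiesterase inhibitor Ro 20-1724 added with compounds to block cAMP breakdown; potency is read from the fitted curve at half-maximal effect; nearly all actives have a fitted effect of over 60% in size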
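Cells stably selected in G418 were plated at 2000/well, grown 16-24 hr, then given compounds in DMSO with the PDE inhibitor […] (300 uM solution added) for 30 min at 37C; cAMP was read by HTRF.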
RXFP1 ag = activates the human relaxin receptor RXFP1; Q9HBX9; HEK293T-RXFP1 cAMP TR-FRET, 30 min; response scale: percent of porcine relaxin response, buffer zero; Potency, µM (titrated, usually from 57.5 µM), inactives show top-dose activation, most hits filed as activators; actives 0.3% (n = 370,000); active = well fitted activation curve with a large enough effect; inconclusive = small, poorly fitted or top-dose-only effect; also: potency is read from the fitted curve at half-maximal effect; % is scaled to controls: 0 for no effect and ±100 for the full control effect; nearly all actives have a fitted effect of over 60% in size
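HEK293T cells stably expressing RXFP1 were pretreated with the PDE4 inhibitor Ro 20174, exposed to compounds for 30 min at 37C, lysed, and cAMP was read by TR-FRET. Data normalized to buffer (basal) and 29 nM porcine relaxin (100%).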
RXFP1 antag = blocks the human relaxin receptor RXFP1; Q9HBX9; HEK293-RXFP1, relaxin-stimulated cAMP HTRF, 30 min; active compounds read low; activity change, negative = inhibition, % at 57.5 µM; actives 0.59% (n = 350,000);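 active = activity change of -60% or lower, but not beyond a set lower limit; inconclusive = change between -60% and -40%, or beyond the set limit; inactive = change above -40%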; also: % is scaled to controls: 0 for no effect and ±100 for the full control effect
gsp antag = antagonizes gsp, the McCune-Albright syndrome mutation; gsp-mutant cells, cAMP HTRF, 30 min; Potency, µM (titrated, usually from 76.9 µM), for the others: top-dose activity change, negative = inhibition, most hits filed as inhibitors; actives 0.4% (n = 340,000); AID 624288; calls by dose curve; cell line not stated here;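 also: intracellular cAMP measured with PDE inhibitor Ro 20-1724 present during compound exposure; potency is read from the fitted curve at half-maximal effect; % is scaled to controls: 0 for no effect and ±100 for the full control effect; nearly all actives have a fitted effect of over 65% in size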
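HTRF cAMP read-out (cAMP-d2 plus anti-cAMP antibody-K in lysis buffer, 30 min RT). Before lysis, cells are exposed to compounds with […] for 30 min at 37C in DPBS containing Ca/Mg, BSA and Tween 20.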
Active calls of the source: *; u = inconclusive; x = not tested or not shown; + = active, no number; ! = repeats disagree; [ ] = another dose, or the depositor's remark.

SMILES | TSHR antag | gsp agonist | RXFP1 ag | RXFP1 antag | gsp antag
O=C(NCC1CCCN(Cc2cccc(C(F)(F)F)c2)C1)c1ccc(F)cc1 (stereo not given) | 11.6 | 33.3% | 1.5% | -2.4 | 10.2%
O=C(N/N=C/c1ccc(OC(F)F)cc1)c1ccc(CSc2nc3ccccc3[nH]2)cc1 | 5.1 | 29.6%[15.4 µM] | 3.1% | u | 8.91µM*
COc1ccc(-c2nnc(SCC(=O)NCCc3ccc(OC)c(OC)c3)nc2-c2ccc(OC)cc2)cc1 | x | x | -0.4% | -9.1 | x
C=CCn1c(=O)c(CCC(=O)Nc2ccc(N3CCOCC3)cc2)nc2cc(C(F)(F)F)ccc21 | 9.0 | u | -1.5% | -67.7* | -2.4%
Cn1c(C(=O)NCCc2ccccc2)cc2cc(S(=O)(=O)N3CCCCC3)ccc21 | x | x | 6.5% | -18.8 | x
O=C(O)c1c(-c2ccccc2)c2oc3ccccc3c2[nH]c1=O | 3.8 | 39.8µM* | 7.9% | -5.3 | 5.2%
O=C(Nc1cccc(S(=O)(=O)Nc2ccc(Cl)cc2)c1)c1ccc(Cl)nc1 | -47.0 | -42.5% | 1.2% | -18.0 | 44.7µM*
O=[N+]([O-])c1c(Nc2ccc(O)cc2)cc(Cl)c2nonc12 | -102.1* | -25.0% | 5.6% | u | 7.94µM*
CCc1c(C(=O)Nc2ccccc2)c(C)[nH]c(=S)c1C#N | -5.5 | 12.6µM* | 8.7% | -0.8 | 4.7%
Cc1cccc(NS(=O)(=O)c2cccc(C(=O)N3CCN(c4ccccn4)CC3)c2)c1 | 6.0 | -46.8% | -0.4% | -2.8 | u
CCCCCCCCCn1c2c(c(=N)c3c1CCC3)CCC2 | -32.9 | -6.1%[15.4 µM] | 1.1% | -70.2* | 5.2%
COC(=O)c1ccc2nc(NC(=O)C(C)(C)C)sc2c1 | -19.7 | -2.9%[15.4 µM] | -0.4% | -84.5* | -24.6%
CCC(=O)Nc1cccc(NC(=O)CSc2nc3c(c(=O)n(C)c(=O)n3C)n2C)c1 | 7.3 | 26.2%[15.4 µM] | u | 14.6 | 4.3%
Cc1ccccc1OCC(O)CNC1CCC(NCC(O)COc2ccccc2C)CC1 (stereo not given) | 5.3 | 0.1% | -0.1% | -100.8* | -6.8%
N#C/C(=C\Nc1ccccc1O)c1nc2ccccc2o1 | 20.7 | -5.7% | 4.6% | u | 50.1µM*
CCOc1ccccc1CN1CCc2nc(Nc3ccccc3)ncc2C1 | x | x | -0.7% | -39.0 | x
O=C(c1cccs1)N1N=C(c2ccccc2)CC1c1ccc(O)cc1 (stereo not given) | 33.1 | 22.5% | -1.3% | u | 28.2µM*
O=C(/C=C/c1ccco1)Nc1sc2c(c1C(=O)O)CCC2 | -4.9 | 3.5% | 0.4% | 10.0 | 39.8µM*
CCOC(=O)c1c(C)[nH]c(CCC(=O)NCc2cc(Br)ccc2OC)c1C | x | x | -2.7% | -17.7 | x
Cc1ccc(S(=O)(=O)N(CC(=O)Nc2ccccc2C(=O)O)c2ccc(Cl)cc2)cc1 | -5.8 | 3.2%[15.4 µM] | 4.1% | -76.3* | u
Cc1ccc(-n2nnnc2-c2cnc(N3CCCC3)nc2C(F)(F)F)cc1 | -14.7 | 17.4% | 0.5% | 1.5 | -17.8%
Cc1noc(NS(=O)(=O)c2ccc(NC(=O)c3ccc(N4C(=O)c5ccccc5C4=O)cc3)cc2)c1C | -0.6 | -1.7%[15.4 µM] | 4.9% | -32.6 | 3.2%
Cc1nc2ccc(S(=O)(=O)N(CC(=O)Nc3cccc(F)c3)Cc3ccccc3)cc2s1 | x | x | 0.7% | x | x
Cc1cc(=O)oc2ccc(OCc3ccccc3)cc12 | -118.1* | 9.9% | 2.1% | -2.4 | -0.5%
O=C(COc1ccccc1[N+](=O)[O-])OCCCOC(=O)COc1ccccc1[N+](=O)[O-] | -5.2 | u | -1.0% | -4.2 | -0.8%
SMILES | TSHR antag | gsp agonist | RXFP1 ag | RXFP1 antag | gsp antag
Cc1ccc(C)c(NC(=O)CSc2nc(-c3ccccc3)c(C#N)c(=O)[nH]2)c1 | x | x | -3.3% | 9.9 | x
COc1ccc(NC(=O)c2cccc(OC(F)F)c2)cc1Cl | -2.3 | -106.0% | -0.6% | 3.1 | -14.7%
N#Cc1c(N)[nH]c(=S)c(C#N)c1-c1ccccc1 | -4.8 | 20µM* | 29.5% | 33.8 | 19.9%
C/C(N)=C(/C#N)C(=O)CSc1nn(-c2ccc(Cl)cc2)c(=S)s1 | -24.3 | -8.6% | 10.3% | -4.8 | 50.1µM*
Cc1ccccc1Cn1c(=O)n(CCCCC(=O)NCCc2ccccc2)c(=O)c2ccccc21 | x | x | 0.1% | x | x
CC(=O)c1cc(Cl)ccc1OCc1cccc(S(=O)(=O)N2CCOCC2)c1 | -10.1 | -7.8% | 3.3% | -16.7 | 35.5µM*
CCOc1ccc(NC(=O)Cn2sc3nc(C)cc(C)c3c2=O)cc1 | -7.1 | -2.4%[15.4 µM] | 6.1% | -66.3* | -2.1%
Cc1ccc(-n2ncc3c(N4CCCC4)ncnc32)c(C)c1 | -10.4 | -15.3% | 5.0% | 1.4 | 4.4%
Cc1ccc(C2=NN(C(=O)CCCC(=O)O)C(c3ccco3)C2)cc1 (stereo not given) | -17.1 | -5.6%[15.4 µM] | 0.9% | -11.2 | -8.4%
OC(COC(c1ccc(F)cc1)c1ccc(F)cc1)CN1CCc2ccccc2C1 (stereo not given) | -11.7 | -56.1% | -3.0% | -62.2* | 3.8%
CC(C)Cn1c(=O)c2ccccc2n2c(CCC(=O)Nc3ccc(F)c(F)c3)nnc12 | x | x | -0.1% | -12.0 | x
CC1=CSC2=NC(=O)/C(=C/c3cccc(OC(=O)c4ccco4)c3)C(=N)N12 | -2.6 | 17.8% | -0.5% | -80.0* | 0.5%
CCOC(=O)C1(C)C=C(Nc2ccc(C(N)=O)cc2)C(=O)N1c1ccccc1 (stereo not given) | x | x | 4.1% | x | x
CC(=O)c1ccc(N2C(=O)N(Cc3cc(C)ccc3C)c3ccccc3S2(=O)=O)cc1 | x | x | 0.5% | x | x
N#Cc1c(Cl)nsc1NC(=O)c1ccccc1 | -41.6 | 36.3% | 1.9% | -7.6 | 31.6µM*
Cc1cc(Cl)ccc1NC(=O)c1cc(S(=O)(=O)N2CCOCC2)cn1C | x | x | -0.8% | 12.1 | x
O=C(O)CCNc1cc(N2CCN(C(=O)c3ccco3)CC2)c2noc3c2c1C(=O)c1ccccc1-3 | -37.6 | 11.3%[15.4 µM] | 1.9% | -74.7* | u
CC(=O)c1ccc(NC(=O)c2ccc(C)c(S(=O)(=O)N3CCOCC3)c2)cc1 | -13.1 | 11.0%[15.4 µM] | -4.7% | -1.8 | -29.9%
O=c1oc2c3c(ccc2c2ccccc12)OCN(Cc1ccccc1Cl)C3 | x | x | 28.2µM* | 2.3 | x
COc1cc(NC(=O)COc2cccc3c2OC(C)(C)C3)cc(OC)c1OC | -22.1 | -0.2% | -0.4% | -20.4 | 35.5µM*
Cc1ccc2c(=O)cc(C(=O)Nc3sc4c(c3C(N)=O)CCCC4)oc2c1 | x | x | 3.9% | 3.1 | x
COc1ccc(C(=O)N=C2SC3CS(=O)(=O)CC3N2c2ccc(N(C)C)cc2)cc1OC (stereo not given) | -1.7 | u | 29.0% | -75.8* | 0.2%
CCCNC(=O)COC(=O)c1cc2c(=O)n3ccccc3nc2s1 | 19.1 | 11.2µM* | u | 12.0 | 3.2%
